# Laboratory results published in the supplement of paper PMC11732987, “Enantioselective OTUD7B fragment discovery through chemoproteomics screening and high-throughput optimisation” (Communications Chemistry, 2025).
# Unmarked numbers belong to inactive results.
# How the values were obtained:
# Experiment in all cases: log2 ratio of Biotin-Ahx-Ub-VS probe labelling (fragment/DMSO); higher = less target engagement (more negative = stronger competition), active = hit call of the paper (q ≤ 0.05, log2 ratio ≤ -1)
# Details in all cases: compound concentration: 200 uM; treatment time: 3 h
# USP19 = target: T1, USP19 (UniProt O94966)
# T1 sequence (whole entry): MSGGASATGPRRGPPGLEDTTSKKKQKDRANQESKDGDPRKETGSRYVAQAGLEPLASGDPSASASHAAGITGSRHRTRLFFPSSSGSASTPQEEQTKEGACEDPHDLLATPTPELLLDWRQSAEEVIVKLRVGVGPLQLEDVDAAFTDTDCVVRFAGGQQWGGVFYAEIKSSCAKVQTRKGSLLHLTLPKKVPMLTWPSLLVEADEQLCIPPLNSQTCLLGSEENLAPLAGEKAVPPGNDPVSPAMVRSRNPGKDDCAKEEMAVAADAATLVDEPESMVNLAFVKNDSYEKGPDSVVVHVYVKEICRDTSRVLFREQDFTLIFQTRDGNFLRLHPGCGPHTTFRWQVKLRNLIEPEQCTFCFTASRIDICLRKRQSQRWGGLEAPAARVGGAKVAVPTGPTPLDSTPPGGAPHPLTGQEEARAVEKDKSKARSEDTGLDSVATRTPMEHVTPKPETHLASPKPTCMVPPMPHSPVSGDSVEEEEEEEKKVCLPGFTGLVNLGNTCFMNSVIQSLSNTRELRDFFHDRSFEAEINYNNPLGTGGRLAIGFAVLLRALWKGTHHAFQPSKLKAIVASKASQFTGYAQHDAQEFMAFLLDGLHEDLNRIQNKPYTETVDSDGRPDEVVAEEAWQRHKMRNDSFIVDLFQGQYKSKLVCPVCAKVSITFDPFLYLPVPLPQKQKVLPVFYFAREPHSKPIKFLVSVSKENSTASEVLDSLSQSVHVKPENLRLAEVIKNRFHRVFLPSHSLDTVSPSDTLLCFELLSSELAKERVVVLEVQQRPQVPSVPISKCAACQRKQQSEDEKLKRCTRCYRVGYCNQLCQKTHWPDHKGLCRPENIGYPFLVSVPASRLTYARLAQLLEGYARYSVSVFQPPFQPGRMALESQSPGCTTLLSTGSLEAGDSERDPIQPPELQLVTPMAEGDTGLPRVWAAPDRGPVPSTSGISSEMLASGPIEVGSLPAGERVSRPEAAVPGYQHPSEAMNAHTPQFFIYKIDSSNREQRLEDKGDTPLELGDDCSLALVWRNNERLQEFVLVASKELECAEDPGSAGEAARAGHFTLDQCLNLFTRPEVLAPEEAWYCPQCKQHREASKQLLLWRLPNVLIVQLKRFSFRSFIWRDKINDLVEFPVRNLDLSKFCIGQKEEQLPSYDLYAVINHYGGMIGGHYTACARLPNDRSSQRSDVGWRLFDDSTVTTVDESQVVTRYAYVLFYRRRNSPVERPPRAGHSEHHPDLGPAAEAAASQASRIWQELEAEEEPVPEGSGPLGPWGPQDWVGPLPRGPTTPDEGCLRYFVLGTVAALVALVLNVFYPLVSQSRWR
# In short: (§1)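 HEK293T lysate in Tris/CHAPS/IGEPAL buffer with protease inhibitors (495 µg per sample) was given fragment at 200 µM or vehicle for 3 h, in triplicate. It then received Biotin-Ahx-Ub-VS at 0.5 µM final for 1 h. Labelled DUBs were NeutrAvidin-enriched, digested with LysC and trypsin, and run by diaPASEF LC-MS/MS. Values are average log2 fragment/vehicle ratios by unpaired t-test on global-median-normalised Spectronaut quantities of proteins with ≥2 unique peptides.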
# USP22 = target: T2, USP22 (UniProt Q9UPT9)
# T2 sequence (whole entry): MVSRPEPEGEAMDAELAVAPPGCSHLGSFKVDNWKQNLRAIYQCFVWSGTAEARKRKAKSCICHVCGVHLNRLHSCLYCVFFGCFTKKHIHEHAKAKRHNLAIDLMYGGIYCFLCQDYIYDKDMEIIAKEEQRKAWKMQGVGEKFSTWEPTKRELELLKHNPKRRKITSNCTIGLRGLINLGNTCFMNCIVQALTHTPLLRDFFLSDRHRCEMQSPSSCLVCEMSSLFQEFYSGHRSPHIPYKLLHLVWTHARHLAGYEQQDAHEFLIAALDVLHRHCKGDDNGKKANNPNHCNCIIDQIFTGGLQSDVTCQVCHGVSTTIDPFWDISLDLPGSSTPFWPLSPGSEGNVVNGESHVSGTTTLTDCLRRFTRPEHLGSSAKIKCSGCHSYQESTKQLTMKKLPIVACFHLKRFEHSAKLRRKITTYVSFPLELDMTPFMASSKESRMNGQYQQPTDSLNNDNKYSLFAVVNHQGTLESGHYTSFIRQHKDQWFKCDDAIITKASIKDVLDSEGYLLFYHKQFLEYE
# In short: as §1
# USP24 = USP24 (UniProt Q9UPU5)
# USP24, sequence (Q9UPU5 whole entry): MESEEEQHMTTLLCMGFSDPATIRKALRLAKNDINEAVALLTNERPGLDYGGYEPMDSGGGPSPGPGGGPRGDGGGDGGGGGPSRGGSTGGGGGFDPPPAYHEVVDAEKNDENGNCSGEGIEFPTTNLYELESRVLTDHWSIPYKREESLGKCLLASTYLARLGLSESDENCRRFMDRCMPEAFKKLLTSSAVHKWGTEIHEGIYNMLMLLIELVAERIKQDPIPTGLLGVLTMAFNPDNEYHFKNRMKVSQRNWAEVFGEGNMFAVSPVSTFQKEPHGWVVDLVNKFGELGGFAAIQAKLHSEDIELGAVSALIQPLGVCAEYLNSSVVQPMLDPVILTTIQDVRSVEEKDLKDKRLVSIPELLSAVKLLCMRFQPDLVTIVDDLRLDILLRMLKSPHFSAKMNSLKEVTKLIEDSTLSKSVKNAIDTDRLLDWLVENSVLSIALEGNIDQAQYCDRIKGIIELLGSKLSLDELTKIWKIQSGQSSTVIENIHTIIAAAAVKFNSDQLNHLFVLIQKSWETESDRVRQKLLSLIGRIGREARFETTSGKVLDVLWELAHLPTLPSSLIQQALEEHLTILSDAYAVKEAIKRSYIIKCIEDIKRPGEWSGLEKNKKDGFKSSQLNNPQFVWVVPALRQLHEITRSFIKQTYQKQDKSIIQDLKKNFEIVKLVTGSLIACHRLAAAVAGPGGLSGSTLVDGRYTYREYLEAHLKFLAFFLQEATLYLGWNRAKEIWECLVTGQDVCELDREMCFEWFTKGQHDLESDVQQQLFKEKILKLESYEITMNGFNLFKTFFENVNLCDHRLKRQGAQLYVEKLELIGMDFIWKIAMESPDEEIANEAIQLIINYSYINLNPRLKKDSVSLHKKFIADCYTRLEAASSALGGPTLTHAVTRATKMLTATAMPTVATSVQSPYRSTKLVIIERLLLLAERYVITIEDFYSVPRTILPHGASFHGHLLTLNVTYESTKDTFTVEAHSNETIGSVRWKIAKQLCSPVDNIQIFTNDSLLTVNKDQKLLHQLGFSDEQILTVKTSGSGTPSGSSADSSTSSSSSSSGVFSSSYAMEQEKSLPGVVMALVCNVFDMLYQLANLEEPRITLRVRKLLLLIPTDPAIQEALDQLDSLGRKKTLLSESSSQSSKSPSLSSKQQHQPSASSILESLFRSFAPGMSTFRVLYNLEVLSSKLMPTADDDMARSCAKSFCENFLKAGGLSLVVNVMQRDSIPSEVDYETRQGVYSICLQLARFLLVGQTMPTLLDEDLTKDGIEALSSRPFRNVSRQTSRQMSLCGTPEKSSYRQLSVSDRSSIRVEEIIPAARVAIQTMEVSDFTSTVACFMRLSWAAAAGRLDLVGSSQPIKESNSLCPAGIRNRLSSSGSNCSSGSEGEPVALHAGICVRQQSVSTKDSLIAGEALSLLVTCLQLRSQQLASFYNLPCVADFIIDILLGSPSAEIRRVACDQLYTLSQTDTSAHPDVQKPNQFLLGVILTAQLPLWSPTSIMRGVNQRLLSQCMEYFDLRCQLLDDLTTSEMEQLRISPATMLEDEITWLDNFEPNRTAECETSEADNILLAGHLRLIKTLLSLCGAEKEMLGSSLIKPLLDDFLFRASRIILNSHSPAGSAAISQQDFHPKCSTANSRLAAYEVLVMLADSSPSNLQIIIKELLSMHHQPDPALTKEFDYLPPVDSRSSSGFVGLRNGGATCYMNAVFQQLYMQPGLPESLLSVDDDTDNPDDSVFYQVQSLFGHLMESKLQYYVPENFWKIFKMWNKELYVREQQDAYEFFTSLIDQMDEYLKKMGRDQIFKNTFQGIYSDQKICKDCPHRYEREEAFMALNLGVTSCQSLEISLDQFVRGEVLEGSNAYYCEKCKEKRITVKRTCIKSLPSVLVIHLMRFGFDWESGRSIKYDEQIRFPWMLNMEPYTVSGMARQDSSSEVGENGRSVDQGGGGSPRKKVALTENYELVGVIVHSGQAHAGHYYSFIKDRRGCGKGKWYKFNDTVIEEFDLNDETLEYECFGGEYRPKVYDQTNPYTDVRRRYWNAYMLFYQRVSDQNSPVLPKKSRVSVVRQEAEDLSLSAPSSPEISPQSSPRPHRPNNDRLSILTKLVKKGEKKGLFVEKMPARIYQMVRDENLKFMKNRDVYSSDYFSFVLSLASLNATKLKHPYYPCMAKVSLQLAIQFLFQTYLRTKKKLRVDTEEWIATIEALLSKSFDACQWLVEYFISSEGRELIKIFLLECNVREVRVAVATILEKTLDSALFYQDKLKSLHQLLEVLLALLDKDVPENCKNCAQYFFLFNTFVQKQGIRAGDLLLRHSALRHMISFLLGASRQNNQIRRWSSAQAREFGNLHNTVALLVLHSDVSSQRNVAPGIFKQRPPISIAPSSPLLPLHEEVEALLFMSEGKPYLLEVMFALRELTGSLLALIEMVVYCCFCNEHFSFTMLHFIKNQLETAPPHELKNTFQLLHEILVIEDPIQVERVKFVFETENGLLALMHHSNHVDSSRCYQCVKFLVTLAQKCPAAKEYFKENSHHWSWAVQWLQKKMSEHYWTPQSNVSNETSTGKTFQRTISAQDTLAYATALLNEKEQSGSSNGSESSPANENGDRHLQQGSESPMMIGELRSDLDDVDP
# In short: as §1
# USP25 = target: T3, USP25 (UniProt Q9UHP3)
# T3 sequence (whole entry): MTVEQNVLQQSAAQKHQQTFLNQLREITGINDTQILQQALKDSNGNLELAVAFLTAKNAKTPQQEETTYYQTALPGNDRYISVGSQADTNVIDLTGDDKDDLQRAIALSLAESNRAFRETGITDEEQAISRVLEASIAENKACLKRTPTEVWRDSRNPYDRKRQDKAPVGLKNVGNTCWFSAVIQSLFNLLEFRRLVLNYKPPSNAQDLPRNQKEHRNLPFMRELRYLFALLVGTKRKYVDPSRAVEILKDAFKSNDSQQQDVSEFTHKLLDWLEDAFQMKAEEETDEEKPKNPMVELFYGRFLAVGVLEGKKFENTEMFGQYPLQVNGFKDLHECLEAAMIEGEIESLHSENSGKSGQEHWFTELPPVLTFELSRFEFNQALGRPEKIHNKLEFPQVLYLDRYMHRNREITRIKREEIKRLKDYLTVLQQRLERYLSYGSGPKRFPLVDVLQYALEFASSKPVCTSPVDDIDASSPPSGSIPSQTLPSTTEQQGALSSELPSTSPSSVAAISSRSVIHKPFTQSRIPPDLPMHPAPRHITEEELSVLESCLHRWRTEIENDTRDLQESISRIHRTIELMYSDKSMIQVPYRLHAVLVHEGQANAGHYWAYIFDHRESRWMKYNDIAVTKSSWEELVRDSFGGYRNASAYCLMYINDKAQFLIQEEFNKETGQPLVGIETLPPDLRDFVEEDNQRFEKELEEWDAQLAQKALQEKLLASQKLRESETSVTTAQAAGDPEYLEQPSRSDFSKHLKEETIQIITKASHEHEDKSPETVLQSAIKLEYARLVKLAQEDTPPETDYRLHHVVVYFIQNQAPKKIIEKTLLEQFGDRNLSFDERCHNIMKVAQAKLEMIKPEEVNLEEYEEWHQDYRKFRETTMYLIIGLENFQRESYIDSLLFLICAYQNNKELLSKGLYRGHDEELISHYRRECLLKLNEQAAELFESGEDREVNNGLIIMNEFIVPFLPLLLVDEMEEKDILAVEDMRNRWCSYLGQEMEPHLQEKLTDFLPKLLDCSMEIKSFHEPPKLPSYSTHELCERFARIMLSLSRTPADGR
# In short: as §1
# USP28 = target: T4, USP28 (UniProt Q96RU2)
# T4 sequence (whole entry): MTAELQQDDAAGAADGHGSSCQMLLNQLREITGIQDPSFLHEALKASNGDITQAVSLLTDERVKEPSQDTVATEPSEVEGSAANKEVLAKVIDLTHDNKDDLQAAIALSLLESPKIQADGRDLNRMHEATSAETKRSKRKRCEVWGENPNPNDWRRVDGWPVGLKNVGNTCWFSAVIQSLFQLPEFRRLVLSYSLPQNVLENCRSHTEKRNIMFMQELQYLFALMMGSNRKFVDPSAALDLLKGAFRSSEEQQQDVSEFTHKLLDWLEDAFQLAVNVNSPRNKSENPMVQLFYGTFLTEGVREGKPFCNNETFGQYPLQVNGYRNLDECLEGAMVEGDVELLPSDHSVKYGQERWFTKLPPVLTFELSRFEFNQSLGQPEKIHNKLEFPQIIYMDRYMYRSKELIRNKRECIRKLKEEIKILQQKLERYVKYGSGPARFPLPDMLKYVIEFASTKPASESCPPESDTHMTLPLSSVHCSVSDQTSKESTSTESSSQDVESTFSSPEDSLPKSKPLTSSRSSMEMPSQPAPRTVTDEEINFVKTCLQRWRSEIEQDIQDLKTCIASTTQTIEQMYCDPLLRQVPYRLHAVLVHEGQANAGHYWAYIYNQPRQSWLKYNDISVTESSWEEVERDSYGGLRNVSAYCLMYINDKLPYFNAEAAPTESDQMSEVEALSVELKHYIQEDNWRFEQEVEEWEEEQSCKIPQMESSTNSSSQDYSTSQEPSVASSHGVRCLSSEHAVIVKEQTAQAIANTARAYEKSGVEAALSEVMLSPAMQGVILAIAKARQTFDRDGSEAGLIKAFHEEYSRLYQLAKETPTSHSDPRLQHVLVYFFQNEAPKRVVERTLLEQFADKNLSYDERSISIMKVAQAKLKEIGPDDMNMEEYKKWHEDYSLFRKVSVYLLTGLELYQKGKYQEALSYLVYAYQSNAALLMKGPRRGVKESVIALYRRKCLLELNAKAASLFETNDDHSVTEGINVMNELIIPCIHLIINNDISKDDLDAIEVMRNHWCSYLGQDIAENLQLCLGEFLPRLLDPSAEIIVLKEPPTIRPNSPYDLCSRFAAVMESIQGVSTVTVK
# In short: as §1
compound,measurement,setting,value
CS(=O)(=O)c1ccc(NC(=O)CCl)cc1,log2 ratio of Biotin-Ahx-Ub-VS probe labelling,USP19,-0.223
same,log2 ratio of Biotin-Ahx-Ub-VS probe labelling,USP22,0.107
same,log2 ratio of Biotin-Ahx-Ub-VS probe labelling,USP24,-0.247
same,log2 ratio of Biotin-Ahx-Ub-VS probe labelling,USP25,-1.74 (active)
same,log2 ratio of Biotin-Ahx-Ub-VS probe labelling,USP28,-1.38 (active)
